# From PubChem BioAssay (NCI)
# Compounds without any hit were thinned out: in the full panel of roughly 83,000, 20% have a hit.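 Assay: single dose, 48 h. Readout: percent growth (0 = no net growth; negative = cell death). Active: <10.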 A number with no mark means an inactive call. Active and inactive are the calls of the source.
# Tests used:
# Experiment in all cases: NCI-60 one-dose screen, 48 h (100 = growth as untreated, 0 = no growth, -100 = all killed)
# SK-MEL-2 melanoma = conditions: 10 µM unless noted
# EKVX NSCLC = conditions: 10 µM unless noted
# UO-31 renal = conditions: 10 µM unless noted
# TK-10 renal = conditions: 10 µM unless noted
# ACHN renal = conditions: 10 µM unless noted
# CAKI-1 renal = conditions: 10 µM
# A498 renal = conditions: 10 µM unless noted
# CCRF-CEM leukemia = conditions: 10 µM unless noted
# MOLT-4 leukemia = conditions: 10 µM unless noted
# SR leukemia = conditions: 10 µM unless noted
# RPMI-8226 leukemia = conditions: 10 µM unless noted
# OVCAR-8 ovarian = conditions: 10 µM unless noted
# OVCAR-5 ovarian = conditions: 10 µM unless noted
# OVCAR-4 ovarian = conditions: 10 µM unless noted
# SK-OV-3 ovarian = conditions: 10 µM unless noted
# IGROV1 ovarian = conditions: 10 µM unless noted
# OVCAR-3 ovarian = conditions: 10 µM unless noted
# HS 578T breast = conditions: 10 µM unless noted
# NCI/ADR-RES ovarian = conditions: 10 µM unless noted
# SN12C renal = conditions: 10 µM unless noted
SMILES,growth (SK-MEL-2 melanoma),growth (EKVX NSCLC),growth (UO-31 renal),growth (TK-10 renal),growth (ACHN renal),growth (CAKI-1 renal),growth (A498 renal),growth (CCRF-CEM leukemia),growth (MOLT-4 leukemia),growth (SR leukemia),growth (RPMI-8226 leukemia),growth (OVCAR-8 ovarian),growth (OVCAR-5 ovarian),growth (OVCAR-4 ovarian),growth (SK-OV-3 ovarian),growth (IGROV1 ovarian),growth (OVCAR-3 ovarian),growth (HS 578T breast),growth (NCI/ADR-RES ovarian),growth (SN12C renal)
C=C1C(=O)O[C@@H]2/C=C(/C)C3=CC(=O)[C@@](C)(C[C@H](OC(=O)/C(C)=C\C)[C@@H]12)O3,-28.5% (active),21.6%,-85.4% (active),-18% (active),-39.1% (active),6.13% (active),59.5%,-14.9% (active),0.44% (active),2.49% (active),-11.3% (active),8.15% (active),4.42% (active),21%,92.6%,19%,2.79% (active),46.5%,17.4%,–
CC1OC(O[C@@H]2C(O)C(CO)OC(O[C@H]3COC(O[C@H]4CC[C@]5(C)[C@H]6CC[C@]78OC[C@@]9(CC[C@](C)(C=O)C[C@H]97)[C@H](O)C[C@@]8(C)[C@]6(C)CC[C@H]5C4(C)C)[C@@H](OC4OC(CO)[C@@H](O)[C@@H](O)[C@@H]4O)[C@@H]3O)[C@H]2OC2OC[C@@H](O)[C@@H](O)[C@@H]2O)[C@@H](O)[C@@H](O)[C@H]1O (stereo partly specified),-35.2% (active),22.2%,-93.6% (active),29.5%,-82.2% (active),-80.7% (active),-89.3% (active),4.93% (active),-36% (active),-18.3% (active),32.9%,27.1%,-78.7% (active),–,-93.9% (active),43.8%,–,–,46.1%,–
O=C(/C=C/Nc1ccc(S(=O)(=O)O)cc1)c1ccc(F)cc1,–,107%,91.8%,97.2%,101%,90.4%,93%,98.5%,102%,90.8%,95.9%,99.5%,103%,105%,117%,109%,–,97.3%,97.3%,105%
COc1ccc(NC(=O)[C@H](C)NC(=O)OC(C)(C)C)cc1C(=O)Nc1cccc(-c2cc(=O)c3c(OC)c(OC)c(OC)cc3o2)c1,–,3.7% (active),16.8%,-3.36% (active),10.3%,17.4%,-53.3% (active),3.69% (active),7.83% (active),8.47% (active),-39.4% (active),-27.5% (active),3.94% (active),21.3%,-17.8% (active),11.5%,–,-9.5% (active),61.4%,2.23% (active)
O=S(=O)(NC1CC2CCC1C2)c1ccc2c(c1)C(=NO)c1cc(S(=O)(=O)NC3CC4CCC3C4)ccc1-2 (stereo unspecified),98.1%,–,-93% (active),95.6%,-95.4% (active),-97.5% (active),89.4%,-18.8% (active),47.1%,-7.47% (active),-24.6% (active),67%,42.5%,-52.4% (active),86.4%,-73.7% (active),–,86%,63.7%,34.6%
CCCCCCNC(=O)Oc1ccc(/C(=C(/C)c2ccccc2)c2ccc(OCCN(C)C)cc2)cc1,–,72.2%,53.9%,83%,71.3%,50.9%,76.5%,67.9%,34.7%,-27.8% (active),50.5%,73.6%,73%,73.6%,93.2%,66.3%,–,64.5%,71.2%,63.6%
Oc1ccc(CSc2nnc(-c3ccc(Cl)cc3)o2)c2cccnc12,–,34%,2.83% (active),39.1%,11.4%,20.2%,75.5%,13.3%,15.3%,34.3%,18.6%,18.9%,73.1%,19.8%,20.3%,16.4%,30.8%,1.27% (active),9.8% (active),37.4%
CCC(CC)N1C(=O)/C(=c2\sc3n(c2=O)C2C(NN=3)N(CC)C(=O)N2CC)c2ccccc21 (stereo unspecified),–,48.1%,39.8%,86.5%,32%,39.9%,-17% (active),15.8%,10%,5.6% (active),8.29% (active),34.8%,29.8%,38.4%,42.6%,23%,–,25.6%,11%,18.2%
CCN1C(=O)N(CC)C2SC(N/N=C/c3ccccc3)=NC21 (stereo unspecified),9.45% (active),–,54.6%,81.3%,36%,40.1%,-19.2% (active),16.7%,21.4%,18.6%,21.2%,8.59% (active),51.6%,71.6%,38.3%,28%,–,15.8%,3.93% (active),34.4%
COc1ccc2c(ccn2C(=O)N2c3ccccc3Sc3ccccc32)c1,4.71% (active),–,55%,65.1%,49.2%,30.9%,-8.02% (active),18.7%,37.2%,22%,16.8%,31.9%,60.6%,66.5%,42.5%,39.2%,–,19.8%,11.6%,47.3%
N#Cc1c(-c2ccccc2)cc(-c2c[nH]c3ccccc23)nc1-c1c[nH]c2ccccc12,–,83.1%,68.3%,124%,96.4%,87.3%,98.7%,103%,102%,96.7%,101%,98.7%,103%,104%,93.3%,82.1%,–,93.4%,98.3%,95.6%
C#C[C@]1(O)CC[C@H]2[C@@H]3CC=C4c5sc(Nc6nc(C)cc(OC)n6)nc5CC[C@]4(C)[C@H]3CC[C@@]21C,–,41.8%,-1.87% (active),121%,49.2%,19.2%,18.7%,12.7%,7.93% (active),12.4%,-0.189% (active),73.3%,78.8%,88.4%,47.5%,66%,–,-6.82% (active),62.7%,73%
Cc1ccc(NC(=O)c2cc(/C=C/C(=O)NO)cc(C(F)(F)F)c2)cc1Nc1nccc(-c2cccnc2)n1,–,28%,18.8%,15.2%,18.5%,6.2% (active),-46.9% (active),5.21% (active),5.15% (active),4.9% (active),-13% (active),-12.2% (active),17.4%,23%,-38.3% (active),2.46% (active),–,-14.5% (active),87.8%,2.25% (active)
CCOC(=O)/C(F)=C/C1CC1C1CCCCC1 (stereo unspecified),–,110%,91.5%,95.3%,105%,90.9%,97.2%,114%,102%,111%,105%,109%,102%,107%,126%,110%,–,105%,101%,103%
C/C(=C(/c1ccc(O)cc1)c1ccc(OCCN(C)C)cc1)c1ccc(Cl)cc1,–,61.4%,50.6%,85%,32.8%,36.2%,70.2%,53%,11.9%,-3.2% (active),-8.72% (active),62.1%,66.6%,66.9%,83%,58.1%,–,46.8%,61.8%,59.1%
CS(=O)c1nccc(-c2c(-c3ccc(F)c(OCc4ccccc4)c3)nc3sccn23)n1 (stereo unspecified),–,83%,94.9%,106%,82.6%,89.3%,94.2%,76.4%,32.2%,-1.23% (active),60.6%,96.1%,104%,102%,114%,68.7%,–,101%,102%,97.4%
CS(=O)(=O)c1nccc(-c2c(-c3ccc(F)c(OCc4ccccc4)c3)nc3sccn23)n1,–,87.6%,86%,101%,93.4%,93.6%,80.3%,54.7%,74%,16.6%,43.3%,99.6%,100%,104%,117%,101%,–,91.3%,99.9%,97.5%
